± gives the standard deviation of the averaged measurements. Over roughly 25,000 sequences, “ln(normalized median fluorescence intensity)” has its median near 8.6; the highest 2% begin near 10. Shown is part of a subset that was picked to be rich in the highest values.

In the test the test system is PfAP2-EXP AP2 domain (GST-tagged). As to the kind of experiment: gcPBM binding intensity (ln(normalized median fluorescence intensity)); higher = stronger DNA binding. Summed up: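 Probes on an Agilent 4 × 180k array were primer-extended, double-stranded and 36 bp long, taken from intergenic genomic regions, with negative controls added. GST-tagged P. falciparum DNA-binding domains from E. coli, about 25 μg on average, were applied to the array for 1 h in 1× PBS containing 1% milk, 0.2 mg/ml BSA, 0.5% salmon testes DNA and 0.03% Triton X-100. Binding intensity, obtained after Alexa488 anti-GST antibody detection and a 488 nm scan, is the highest Masliner-normalised natural-log median intensity across replicate spots of either probe orientation.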
For “ATATTGAATTCCAACACATGCAAAACTTTCGGTTTT [TGCATGCA_site485]”, the “gcPBM binding intensity (ln)” value stood at 8.8 ± 0.38. For the sequence “TATTCTAGTCTGCTTACACACATATTTATATTTATA [CACACA_site7432]”, the “gcPBM binding intensity (ln)” value was 8.81 ± 0.54. The same measure for “TTAAAAAAAATATAATGTACTTGTAGAATTATATTT [XGTACX_site6220]”: 8.09 ± 0.26.

As to “ACATGTATACTTTTTACGAAAAAAAAAAAAAAAAAA [CACACA_negctrl_site1638]”, the “gcPBM binding intensity (ln)” value was 8.09 ± 0.45. The figure for TATATATATATATATGTGCACATTTTATTAAAATGT is 10.2 ± 0.34. As to ATAAAAAGCTAAAAAGTGCAAAAAGTAAATATTTAA, the “gcPBM binding intensity (ln)” value is 9 ± 0.44. The same measure for ATTTATATTAAAAGTGTGCACTTTTTTTTTTTTTTT: 8.67 ± 0.042; for “ATCTATATAATATATACACACAAATATACAAAAAAA [CACACA_site1013]”: 8.64 ± 0.56. The figure for “ATTATTTTAATAAAACGTACAAAATATAAATCAAAA [XGTACX_site3770]” is 8.73 ± 0.45. Consider “TTTTATTAATATTGCATGCACACTATATAATAATTG [CACACA_site1049]”, for which the “gcPBM binding intensity (ln)” value was 10.02 ± 0.064.

Consider “TTAACAAAATATAGCACACATAAATATATATTTATG [CACACA_site351]”, for which the “gcPBM binding intensity (ln)” value was 8.66 ± 0.33. On to “TTTTCATTTTTCTTTACACACATATATTTATTTATA [CACACA_site7119]”, for which the “gcPBM binding intensity (ln)” value worked out at 8.94 ± 0.4. The same measure for “TGTATAAGGTTTTTACGTTTTGAAGGATGTATTGTT [CACACA_negctrl_site1245]”: 8.59 ± 0.6. The figure for “AACATATATATAATATGTACATAATATATATAAATG [XGTACX_site1161]” is 8.52 ± 0.3; for ATATATATATATATAGTGCACATTTATATAATTATT it is 10.3 ± 0.17; for “ATGTAAGTTGTGCATTCACACACATATATATATATA [CACACA_site9086]” it is 10.2 ± 0.2. As for “ACATACATACACCCACGTACGTACCGAAACACCACC [XGTACX_site1212]”, the “gcPBM binding intensity (ln)” value came to 9.11 ± 0.35. The figure for “AAAATAAAAAGAAAAAATAAAAAGAAAAAATAAAAA [CACACA_negctrl_site120]” is 8.33 ± 0.44; for “CTTTTAAATTATTTTTGTACATAATTATATATATAT [XGTACX_site4128]” it is 9.4 ± 0.32; for “TATTAATTATATTTATGTACATAATCATATTATTAT [XGTACX_site7938]” it is 8.55 ± 0.35.

“AATTTTTAGTATATAACATAAAATAAAATAAAATAA [GTGCAC_negctrl_site696]”: the “gcPBM binding intensity (ln)” value is 8.47 ± 0.38. The figure for “AAAATTTATATAAGCACACAAATATATATTTATATC [CACACA_site3291]” is 8.55 ± 0.47; for “ATATATTTTATACATACACACATATATATATTTTTT [CACACA_site3940]” it is 8.66 ± 0.33; for “AACACAAGAACAGAACGTACACACACATATATATAT [XGTACX_site7347]” it is 9.76 ± 0.16. The same measure for “TGGGAAAAAATATATGCACACCCCCCAAAAAAAAAA [CACACA_site8696]”: 11.1 ± 0.35; for “ATTATATATGTATAAATATGCTATATATATATATAT [GTGCAC_negctrl_site430]”: 10.3 ± 0.17. As to “AAGAATATAATCTTCACACATATATATATATATATA [CACACA_site5927]”, the “gcPBM binding intensity (ln)” value stood at 10.2 ± 0.33. With “ATTAGCTACAAACAAAGGCTACCTATAGCAAGAGGG [GTGCAC_negctrl_site33]”, the “gcPBM binding intensity (ln)” value is 8.84 ± 0.39.

For the sequence “TTAACATATTTGTTAGTGCATTTTGATATTACACAT [GTGCAC_site9978]”, the “gcPBM binding intensity (ln)” value worked out at 8.6 ± 0.33. The same measure for “TTTCCTAGCACATGCACACAAAAAAAAAAAAAAAAA [CACACA_site1404]”: 8.35 ± 0.35; for “CCACACTTAAAATACACACACACCAAAAAAAAAAAA [CACACA_site2709]”: 8.43 ± 0.37.

On to “GCACATCTATATGAAACACACATGGAAACATCTCTT [CACACA_site7793]”, for which the “gcPBM binding intensity (ln)” value was 8.47 ± 0.35. The same measure for “TTTATATTTATATAAATATAATATATATGAATTATA [XGTACX_negctrl_site466]”: 8.19 ± 0.51. The same measure for “TTTCTTTTACATATTTGTACATATATAAATTTATAT [XGTACX_site1787]”: 8.91 ± 0.35.

“AACCACATACATATAACACACATATACAATATATAT [CACACA_site8607]”: the “gcPBM binding intensity (ln)” value turned out to be 8.55 ± 0.45. Turning to “TATTGCCCTGGACACACACACATATATATATATATA [CACACA_site5389]”, the “gcPBM binding intensity (ln)” value stood at 10.2 ± 0.51. In the case of “TGTAGTCTGGAGAAACGTACACAGTATCTGGTAACA [XGTACX_site4938]”, the “gcPBM binding intensity (ln)” value worked out at 8.34 ± 0.36. On to “ATTCATTTTTTGGGGGGTACACCCTTTTAAACATTT [XGTACX_site4797]”, for which the “gcPBM binding intensity (ln)” value turned out to be 10.3 ± 0.48. As for “ATATATATATTTGTATGTACATATATATATTCGTAT [XGTACX_site1640]”, the “gcPBM binding intensity (ln)” value came out at 9.23 ± 0.29. Turning to “ATATATAGATAATCAAGTACATAACAAGATATAAGA [XGTACX_site2186]”, the “gcPBM binding intensity (ln)” value was 8.81 ± 0.47. For “ATCTATGAAAAAGGTACATGCAATAAAGAAACATAT [TGCATGCA_site805]”, the “gcPBM binding intensity (ln)” value came to 9.54 ± 0.45. Regarding “TTAACTCAAGAGTGTACACATATATATATATATATA [CACACA_site4334]”, the “gcPBM binding intensity (ln)” value worked out at 10.2 ± 0.47. Regarding “ATATTAATATACATATGTACATATATATATATATAT [XGTACX_site7425]”, the “gcPBM binding intensity (ln)” value came out at 10.2 ± 0.24. As to “AACTTTTAGAAGAACACACACATATAGATTATGACC [CACACA_site6256]”, the “gcPBM binding intensity (ln)” value amounted to 8.8 ± 0.26. The same measure for “TTTGTCATTTTATTATGTACTCAGCATATAGGGGGG [XGTACX_site505]”: 10.7 ± 0.13. Take “TATAAACCGACGAAAACACACATATGTAAATATATA [CACACA_site491]”: the “gcPBM binding intensity (ln)” value came to 8.94 ± 0.59. “AAAACAAACGGACACACACACATATATATATATATA [CACACA_site5924]”: the “gcPBM binding intensity (ln)” value stood at 10.1 ± 0.32. The figure for “GTATTTTTTTTAATATGTACATATAAAATATTTTAT [XGTACX_site8329]” is 8.96 ± 0.31.

Turning to “ATAAAAAAAAGACACACACACATATATATATATATA [CACACA_site3073]”, the “gcPBM binding intensity (ln)” value is 10 ± 0.33.

Take “ATATATATATATATATGTACATATATATATGTATAT [XGTACX_site3959]”: the “gcPBM binding intensity (ln)” value turned out to be 10.2 ± 0.33. Take “TTCTCATCCTTACATACACACACATATATATATATA [CACACA_site7914]”: the “gcPBM binding intensity (ln)” value worked out at 10.3 ± 0.11.

With “CAGACATATTAAAAGAGTACATATATATATATATAT [XGTACX_site1158]”, the “gcPBM binding intensity (ln)” value turned out to be 10.3 ± 0.28. The same measure for “TCATAAATTAAACAAACACACACGTTCTTTTATTTA [CACACA_site713]”: 8.38 ± 0.33. As for “CTTACATAAAATATCACACACATAAAAAAACAATAT [CACACA_site1901]”, the “gcPBM binding intensity (ln)” value was found to be 8.87 ± 0.39.

With “ACTTTACGAATTAAGAGTACTTATTTAAGGAACACT [XGTACX_site7919]”, the “gcPBM binding intensity (ln)” value was found to be 8.52 ± 0.37. “TGAAAAAATATAATTTGTACATATCAGGCAAAAATG [XGTACX_site1824]”: the “gcPBM binding intensity (ln)” value was determined as 8.68 ± 0.38.
